Screening data deposited in PubChem by several laboratories.
TIM10 inh: growth inhibitors of isogenic TIM10 control yeast, primary screen, counter-screen for tim10-1 yeast inhibitor project, luminescence, uHTS; S. cerevisiae TIM10 strain growth, BacTiter-Glo luminescence, 24 h; inhibition, % at 10 µM; hit rate 1.4% among 330,000;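 active = inhibition of 40% or more at the single tested concentration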;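 note: wild-type TIM10 isogenic control strain grown at permissive 25 °C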
Beta2AR agonist: beta2AR agonists driving receptor internalization, primary screen, cell-based, FAP fluorogen, flow cytometry. Am2.2-beta2AR cells. hit rate 0.43% among 340,000. Beta-2 adrenergic receptor (Homo sapiens), P07550. response, % (concentration not given with the values). AID 504454, 2011;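 active = response above a set limit, near 3 SD of response in nonfluorescent compounds, cut at about 42% in these data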
Target sequence (P07550 whole entry, looked up): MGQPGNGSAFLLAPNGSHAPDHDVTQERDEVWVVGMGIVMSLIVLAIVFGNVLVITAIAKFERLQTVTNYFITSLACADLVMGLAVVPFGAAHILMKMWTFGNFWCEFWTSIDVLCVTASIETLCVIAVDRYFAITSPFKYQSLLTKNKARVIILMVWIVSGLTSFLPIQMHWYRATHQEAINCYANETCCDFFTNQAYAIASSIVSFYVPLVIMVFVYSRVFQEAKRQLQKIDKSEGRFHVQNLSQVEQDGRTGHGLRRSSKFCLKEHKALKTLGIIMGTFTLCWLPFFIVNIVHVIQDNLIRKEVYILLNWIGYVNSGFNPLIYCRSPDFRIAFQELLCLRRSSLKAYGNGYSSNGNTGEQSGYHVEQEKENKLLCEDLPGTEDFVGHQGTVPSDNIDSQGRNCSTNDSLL
tim10-1 inh: growth inhibitors of tim10-1 mutant yeast, primary screen, luminescence, uHTS; AID 463190, 2010; S. cerevisiae tim10-1 ts strain growth, BacTiter-Glo, 24 h; hit rate 2.2% among 330,000; inhibition, % at 20 µM;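 active = inhibition of at least 40%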;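 note: mutant grown at 25 °C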
tim23-1 inh: growth inhibitors of tim23-1 mutant yeast, primary screen, luminescence, uHTS; S. cerevisiae tim23-1 growth, BacTiter-Glo luminescence, 24 h; hit rate 1.3% among 330,000; inhibition, % at 20 µM; AID 463212, 2010;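 active = growth inhibition of the mutant yeast at or above 50%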;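 note: temperature-sensitive mutant grown at 25 °C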
PfHsp90 set2: growth inhibition of PfHsp90-expressing yeast, primary screen, antimalarial PfHsp90 inhibitor project, S. cerevisiae, BacTiter-Glo luminescence, single point, set 2; BacTiter-Glo ATP, 48 h; yeast lacking PDR1 and PDR3 efflux regulators; hit rate 0.32% among 310,000; AID 504621, 2011; inhibition, % at 9.4 µM;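 active = every replicate shows inhibition above about 80%, whatever the replicate mean, limit read from the data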
tim10-1 confirm: growth inhibitors of tim10-1 mutant yeast, confirmation, single concentration, luminescence, S. cerevisiae. AID 463213, 2010. shares compounds with tim10-1 inh. inhibition, % at 20 µM. hit rate 56% among 7,400. S. cerevisiae tim10-1 ts strain growth, BacTiter-Glo, 24 h;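 active = inhibition of yeast growth at or above a set limit in either of two repeat tests at 20 µM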;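 note: tim10-1 mutant grown at permissive 25 °C to find synthetic lethal compounds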
TIM10 conf: growth inhibitors of wild-type TIM10 yeast, confirmation, counter-screen for tim10-1 synthetic lethality project, single concentration, luminescence, S. cerevisiae; hit rate 63% among 4,600; AID 463215, 2010; S. cerevisiae tim10 strain growth, BacTiter-Glo luminescence, 24 h; inhibition, % at 10 µM; shares compounds with TIM10 inh;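 active = inhibition of yeast growth at or above a set limit in either of two replicates at 10 µM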; note: this counterscreen used the strain with wild-type TIM10
Of the large screens only hits and unclear results are named; the others gave an inactive call (follow-up assays come after a bar, where shown); ! = a repeat was not active. In the library only some 3.8% were active in any assay of this set; here they are far more common.

CNC(=S)N1CCN(CCN=Cc2c(O)n(-c3ccc(C)cc3)c(=S)[nH]c2=O)CC1	none
Fc1ccc2c(c1)nnn2C1CCN(Cc2nnnn2CCc2ccccc2)CC1	tim10-1 inh 40 (no result: PfHsp90 set2) | tim10-1 confirm inactive
CN1CCCC1CCOC(C)(c1ccccc1)c1ccc(Cl)cc1 (configuration not stated)	none (no result: TIM10 inh, tim10-1 inh, tim23-1 inh)
Cc1nc2c(-c3ccc(F)cc3)c(C)nn2c(C)c1CCC(=O)N1CCC2(CC1)OCCO2	tim10-1 inh 40 (no result: PfHsp90 set2) | tim10-1 confirm inactive
C=C1C(=O)O[C@H]2[C@H]1[C@H](OC(=O)CC(=O)O[C@@H]1C[C@@H](C)[C@@H]3C=CC(=O)[C@@]3(C)[C@H]3OC(=O)C(=C)[C@H]13)C[C@@H](C)[C@H]1C=CC(=O)[C@]12C	none
COC(=O)C1=C(c2ccc(F)cc2F)C[C@@H]2CC[C@H]1N2C(=O)NCCCOC(C)C	none
CCCC1CCCCC12C(=O)NC(=O)NC2=O (configuration not stated)	none (no result: TIM10 inh, tim10-1 inh, tim23-1 inh)
Cc1ccc(N2C(=O)NC(=O)/C(=C\C=C\c3ccco3)C2=O)cc1	Beta2AR agonist 69
C=C1C(=O)OC2CC(C)C3C=CC(=O)C3(C)C(O)C12 (configuration not stated)	none (no result: TIM10 inh, tim10-1 inh, tim23-1 inh)
COc1ccc(N2C(=O)/C(=C/c3ccc(C)o3)C(=O)NC2=S)cc1	Beta2AR agonist 44
COC(=O)C1CN(C#N)N(c2ccc(Cl)cc2)C12c1ccccc1-c1ccccc12 (configuration not stated)	tim10-1 inh 58, PfHsp90 set2 96 | tim10-1 confirm 42
Cc1nn(CCC#N)c2c1P(=S)(N1CCCC1)OC(c1ccc(F)cc1)=N2 (configuration not stated)	tim10-1 inh 43 | tim10-1 confirm 33
C=C(C)[C@@H]1[C@H]2OC(=O)[C@H]1[C@]1(O)C[C@H]3O[C@]34C(=O)O[C@H]2[C@]14C	none (no result: TIM10 inh, tim10-1 inh, tim23-1 inh)
O=C1C(=O)N(c2ccccc2)P(=O)(N(CCCl)CCCl)N1c1ccccc1	none (no result: TIM10 inh, tim10-1 inh, tim23-1 inh)
COc1cc2c(cc1OC)C13CCN4CC5=CCOC6CC(=O)N2C1C6C5C3C4 (configuration not stated) (tested in a mixture with another compound)	none (no result: TIM10 inh, tim10-1 inh, tim23-1 inh)
O=C1/C(=C/c2cccc([N+](=O)[O-])c2)N2CCC1CC2	none
Nc1c(C(=O)NCC2CCCO2)c2nc3ccccc3nc2n1Cc1ccco1 (configuration not stated)	none
CC(C)CNC(=O)c1c(N)n(Cc2ccc3c(c2)OCO3)c2nc3ccccc3nc12	tim10-1 inh 43 | tim10-1 confirm inactive
O=[N+]([O-])c1ccc(Cl)c([N+](=O)[O-])c1	Beta2AR agonist 59, tim10-1 inh 45 | tim10-1 confirm 39
Cn1c(=O)c2c(nc(-c3ccc(N(CCCl)CCCl)cc3)n2C)n(C)c1=O	none (no result: TIM10 inh, tim10-1 inh, tim23-1 inh)
CN1C(=O)C(Cc2nc3ccccc3c(=O)n2-c2ccccc2)c2ccccc21 (configuration not stated)	TIM10 inh 52, tim10-1 inh 43 | tim10-1 confirm 37 | TIM10 conf 39
O=C(COc1ccc2ccccc2c1)N1CCN(Cc2c[nH]c3ccccc23)CC1	tim10-1 inh 50 | tim10-1 confirm inactive
CC(C)(O)C(=O)Nc1ccc([N+](=O)[O-])c(C(F)(F)F)c1	none
COc1cc2c(cc1OC)CN(c1ccc([N+](=O)[O-])c(C(F)(F)F)c1)CC2	TIM10 inh 54, tim10-1 inh 60 | tim10-1 confirm 55 | TIM10 conf inactive
COCCNC(=O)c1c(N)n(CCC(C)C)c2nc3ccccc3nc12	TIM10 inh 42, tim10-1 inh 48 | tim10-1 confirm inactive | TIM10 conf inactive
C=C1C(=O)O[C@H]2C[C@@H](C)[C@@H]3C=CC(=O)[C@@]3(C)C[C@H]12	TIM10 inh 46, tim10-1 inh 48 (no result: Beta2AR agonist, PfHsp90 set2) | tim10-1 confirm 47 | TIM10 conf 51
CCOC(=O)C1(CCc2ccccc2)CCN(Cc2cccc3cnccc23)CC1	none
Oc1ccccc1-[n+]1c(-c2ccccc2)cc(-c2ccccc2)cc1-c1ccccc1	none
CCN(C(=O)COC(=O)c1cn(C)c2ccccc12)c1ccc(F)cc1	none (no result: PfHsp90 set2)
Cc1ccc(N2C(=O)NC(=O)/C(=C\C=C\c3ccco3)C2=O)cc1C	Beta2AR agonist 60 (no result: TIM10 inh, tim10-1 inh, tim23-1 inh)
O=c1c2ccccc2[se]n1-c1ccccc1	tim10-1 inh 55 | tim10-1 confirm 90
COCCCn1c(-c2ccc(OC)cc2)cc(C(=O)NC2CCCCCCC2)c1C	TIM10 inh 41, tim10-1 inh 54 | tim10-1 confirm 42 | TIM10 conf inactive
COc1ccc(OC)c(N2C(=O)NC(=O)/C(=C/c3ccc([N+](=O)[O-])s3)C2=O)c1	TIM10 inh 89, tim10-1 inh 72, PfHsp90 set2 105 | tim10-1 confirm 70 | TIM10 conf 35
CN(C)c1ccc(C(=O)c2ccc(N(C)C)cc2)cc1	TIM10 inh 48, tim10-1 inh 40 | tim10-1 confirm inactive | TIM10 conf inactive
COC(=O)C(O)(c1ccc(NC(=S)NC(=O)c2ccccc2)cc1)C(F)(F)F (configuration not stated)	TIM10 inh 46, tim10-1 inh 41 (no result: PfHsp90 set2) | tim10-1 confirm inactive | TIM10 conf 33
O=C1/C(=C/c2cc([N+](=O)[O-])ccc2Cl)N2CCC1CC2	tim10-1 inh 48 | tim10-1 confirm 35
CC(C)(O)/C=C/C(=O)C(C)(O)C1C(O)CC2(C)C3CC=C4C(C=C(O)C(=O)C4(C)C)C3(C)C(=O)CC12C (configuration not stated)	Beta2AR agonist 42 (no result: TIM10 inh, tim10-1 inh, tim23-1 inh)
Cc1oc2ccc(OC(=O)N(C)C)cc2c1C(=O)OC(C)C	tim10-1 inh 42 | tim10-1 confirm inactive
C=CCN1C(=O)c2ccccc2Sc2ccc(C(=O)N3CCC4(CC3)OCCO4)cc21	none (no result: PfHsp90 set2)
COCCn1c(O)c(/C=N/NC(=O)CSC(=S)N2CCCC2)c(=O)[nH]c1=S	none
NS(=O)(=O)OC(CCc1ccccc1)C(Cl)(Cl)Cl (configuration not stated)	none
CN1C(=O)/C(=C/c2ccc(Cl)s2)C(=O)NC1=S	PfHsp90 set2 94 (no result: TIM10 inh, tim10-1 inh, tim23-1 inh)
CCN(CC)S(=O)(=O)c1cc(NC(=O)C(C)N2CC=C(c3ccccc3)CC2)ccc1C (configuration not stated)	tim10-1 inh 40 | tim10-1 confirm inactive
COC(=O)C1=C(c2ccc(C(C)=O)cc2)C[C@@H]2CC[C@H]1N2C(=O)NCc1ccc(F)cc1	none
O=c1c2ccccc2nc(-c2ccccc2)n1-c1ccccc1	none
